In PubChem BioAssay (EPA / NIEHS):
Several values for one entry are separate records, joined by “and”; a condition that tells them apart may be missing. Identical values can stand only once. A structure can be active in one record and inactive in another. Activity calls are given as the source filed them. How the source made its calls: active means hit-call score of the fitted dose curve at least 0.9, where 1 is the maximum; inactive means score below 0.9.

Assay: APR_HepG2_CellLoss_72hr: Apredica 72-hour HepG2 Assay for Cell Loss (AID 2282915)
Details: high-content imaging
Method in brief: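 HepG2 cells were exposed for 72 hr to compounds at 0.39–200 uM (ten concentrations, duplicate) in 0.5% v/v final DMSO. Nuclei were stained with Hoechst 33342 after 3.7% formaldehyde fixation, imaged at 20x, and counted; fits bidirectional versus DMSO.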

Question: With `CON(C)C(=O)Nc1ccc(Cl)c(Cl)c1` as the compound, how does the outcome read?
Answer: inactive

Question: Which AC50 does the source give for `N#Cc1nn(-c2c(Cl)cc(C(F)(F)F)cc2Cl)c(N)c1S(=O)C(F)(F)F` (configuration not stated) here?
Answer: 63.1 µM (active)

Question: With `CCOC(=O)C(Cl)Cc1cc(-n2nc(C)n(C(F)F)c2=O)c(F)cc1Cl` (configuration not stated) as the compound, how does the outcome read?
Answer: inactive

Question: Which AC50 does the source give for `CCCC1COC(Cn2cncn2)(c2ccc(Cl)cc2Cl)O1` (configuration not stated) here?
Answer: 76 µM (active)

Question: Which outcome does the source give for `CC(Oc1ccc(Cl)cc1Cl)C(=O)O` (configuration not stated) here?
Answer: inactive

Question: Which AC50 does the source give for `OC(c1ccc(Cl)cc1)(c1cncnc1)c1ccccc1Cl` (configuration not stated) here?
Answer: 10.4 µM (active)

Question: Which outcome does the source give for `COC(=O)c1ccccc1C(=O)OC` here?
Answer: inactive

Question: For `COc1nc(C)nc(NC(=O)NS(=O)(=O)c2ccccc2Cl)n1`, which outcome is on record?
Answer: inactive

Question: For `CCCCNC(=O)OCC#CI`, which AC50 is on record?
Answer: 1.45 µM (active) and 7.9 µM (active)

Question: Which AC50 does the source give for `CN(C)C(=S)SSC(=S)N(C)C` here?
Answer: 0.153 µM (active)

Question: For `CCOc1cc(Oc2ccc(C(F)(F)F)cc2Cl)ccc1[N+](=O)[O-]`, which AC50 is on record?
Answer: 31.5 µM (active)

Question: With `Cc1ccc(-c2c(Cl)nc(C#N)n2S(=O)(=O)N(C)C)cc1` as the compound, how does the AC50 read?
Answer: 65.4 µM (active)

Question: With `CC1=C(C(=O)Nc2ccccc2)SCCO1` as the compound, how does the outcome read?
Answer: inactive

Assay: APR_HepG2_P-H2AX_72hr: Apredica 72-hour HepG2 Assay for H2AX Phosphorylation (AID 2282916);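 further: phospho-histone H2A.x immunostain intensity per cell marking DNA damage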
Details: imaging, actives raise or lower the signal
Method in brief: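 Phospho-histone H2A.x immunofluorescence, multiplexed with Hoechst and c-Jun, quantified by high-content imaging. Compounds applied to HepG2 for 72 h across ten concentrations (0.39–200 uM, 0.5% DMSO), in duplicate; DMSO baseline.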

Question: For `CON(C)C(=O)Nc1ccc(Cl)c(Cl)c1`, which outcome is on record?
Answer: inactive

Question: For `N#Cc1nn(-c2c(Cl)cc(C(F)(F)F)cc2Cl)c(N)c1S(=O)C(F)(F)F` (configuration not stated), which AC50 is on record?
Answer: 34.9 µM (active)

Question: With `CCOC(=O)C(Cl)Cc1cc(-n2nc(C)n(C(F)F)c2=O)c(F)cc1Cl` (configuration not stated) as the compound, how does the outcome read?
Answer: inactive

Question: Which outcome does the source give for `N#Cc1cc(Br)c(O)c(Br)c1` here?
Answer: inactive

Question: With `CCCC1COC(Cn2cncn2)(c2ccc(Cl)cc2Cl)O1` (configuration not stated) as the compound, how does the outcome read?
Answer: inactive

Question: For `CC(Oc1ccc(Cl)cc1Cl)C(=O)O` (configuration not stated), which outcome is on record?
Answer: inactive

Question: Which AC50 does the source give for `CO/C=C(/C(=O)OC)c1ccccc1Oc1cc(Oc2ccccc2C#N)ncn1` here?
Answer: 53.2 µM (active) and 42.2 µM (active)

Question: What about the outcome of the same compound?
Answer: inactive

Question: Which outcome does the source give for `OC(c1ccc(Cl)cc1)(c1cncnc1)c1ccccc1Cl` (configuration not stated) here?
Answer: inactive

Question: For `COc1cnc(OC)n2nc(NS(=O)(=O)c3c(OCC(F)F)cccc3C(F)(F)F)nc12`, which outcome is on record?
Answer: inactive

Question: For `CCCN(CCC)c1c([N+](=O)[O-])cc(S(N)(=O)=O)cc1[N+](=O)[O-]`, which AC50 is on record?
Answer: 128 µM (active) and 34.6 µM (active)

Question: And the outcome?
Answer: inactive

Question: With `COC(=O)c1ccccc1C(=O)OC` as the compound, how does the outcome read?
Answer: inactive

Question: With `COc1nc(C)nc(NC(=O)NS(=O)(=O)c2ccccc2Cl)n1` as the compound, how does the outcome read?
Answer: inactive

Question: With `COP(N)(=O)SC` (configuration not stated) as the compound, how does the outcome read?
Answer: inactive

Question: With `Cc1cc(Cl)ccc1OCC(=O)O` as the compound, how does the outcome read?
Answer: inactive

Question: Which results are given for `C=CCC1=C(C)C(OC(=O)C2C(C=C(C)C)C2(C)C)CC1=O` (configuration not stated)?
Answer: AC50: 53.8 µM (active) and 47.5 µM (active); outcome: inactive

Question: For `CCCCNC(=O)OCC#CI`, which outcome is on record?
Answer: inactive

Question: With `CN(C)C(=S)SSC(=S)N(C)C` as the compound, how does the AC50 read?
Answer: 0.0895 µM (active)

Question: With `CCOc1cc(Oc2ccc(C(F)(F)F)cc2Cl)ccc1[N+](=O)[O-]` as the compound, how does the outcome read?
Answer: inactive

Question: With `O=C(O)c1nc(Cl)ccc1Cl` as the compound, how does the outcome read?
Answer: inactive

Question: With `CCOP(=S)(OCC)SCn1c(=O)oc2cc(Cl)ccc21` as the compound, how does the outcome read?
Answer: inactive

Question: With `CCCCNC(=O)n1c(NC(=O)OC)nc2ccccc21` as the compound, how does the outcome read?
Answer: inactive

Question: Which outcome does the source give for `COC(=O)C=C(C)OP(=O)(OC)OC` here?
Answer: inactive

Question: Which AC50 does the source give for `Cc1ccc(-c2c(Cl)nc(C#N)n2S(=O)(=O)N(C)C)cc1` here?
Answer: 104 µM (active)

Question: Which outcome does the source give for `C#CCOS(=O)OC1CCCCC1Oc1ccc(C(C)(C)C)cc1` (configuration not stated) here?
Answer: inactive

Question: For `COc1nc(C)nc(NC(=O)NS(=O)(=O)c2ccccc2CCC(F)(F)F)n1`, which outcome is on record?
Answer: inactive

Question: Which outcome does the source give for `CC1=C(C(=O)Nc2ccccc2)SCCO1` here?
Answer: inactive
